Source: PubChem
In the library only some 2.8% were active in any assay of this set; here they are far more common.
POLI inh: qHTS for Inhibitors of Polymerase Iota. DNA polymerase iota (Homo sapiens), Q9UNA4. Pol iota fluorescent replication assay, 10 min. Potency, µM (series often up to 115 µM), inactives show at the highest dose activity, negative = inhibition, hits mostly inhibitors. hit rate 1% among 390,000. AID 588590, 2011; also: potency is read from the fitted curve at half-maximal effect
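Fluorescent replication assay read twice, at 0 min and 10 min after adding 50 nM (final) substrate. Enzyme (10 nM) and compounds were first incubated 15 min at room temperature; enzyme-free buffer wells were negative controls.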
FEN1 inh: qHTS Assay for the Inhibitors of Human Flap endonuclease 1 (FEN1). Recombinant FEN1 flap cleavage, fluorescence, 15 min. hit rate 0.35% among 390,000. AID 588795, 2011. Potency, µM (series often up to 114 µM), for the others: at the highest dose activity change, negative = inhibition, actives largely listed as inhibitors; also: potency is read from the fitted curve at half-maximal effect; % is scaled to controls: 0 for no effect and ±100 for the full control effect; nearly all actives have a fitted effect of over 65% in size
Target sequence (P39748 whole entry, looked up): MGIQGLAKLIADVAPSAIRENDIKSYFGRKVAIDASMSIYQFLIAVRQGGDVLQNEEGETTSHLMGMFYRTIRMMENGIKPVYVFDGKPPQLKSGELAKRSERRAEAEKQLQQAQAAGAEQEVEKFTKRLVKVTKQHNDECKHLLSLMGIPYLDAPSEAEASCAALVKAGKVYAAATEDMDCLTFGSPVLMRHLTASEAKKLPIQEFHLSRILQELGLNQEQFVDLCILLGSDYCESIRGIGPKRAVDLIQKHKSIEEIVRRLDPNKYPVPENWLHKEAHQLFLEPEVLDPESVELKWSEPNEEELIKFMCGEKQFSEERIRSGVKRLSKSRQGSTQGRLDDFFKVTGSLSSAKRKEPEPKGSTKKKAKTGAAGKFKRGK
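Quantitative HTS format: each compound was titrated, incubated with 10 nM nuclease for 15 min at room temperature, then challenged with flap substrate at 50 nM final. Signal change over 15 min gave concentration–effect curves.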
PI5P4K alpha inh: qHTS for Inhibitors of phosphatidylinositol 5-phosphate 4-kinase (PI5P4K); Phosphatidylinositol 5-phosphate 4-kinase type-2 alpha (Homo sapiens), P48426; PI5P4Kalpha enzyme, ADP-Glo luminescence, 60 min; hits give low values; max response, %; hit rate 1.2% among 330,000; AID 652105, 2013; active = max response of -50% or lower; inconclusive = between -30% and -50%; inactive = -30% or higher; also: value at the top dose of about 77 µM; % is scaled to controls: 0 for no effect and ±100 for the full control effect
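Quantitative HTS of the MLSMR library against PI5P4Kalpha with substrate. ATP added last at 5 microM final; room temperature, 60 minutes. Remaining ATP depleted, ADP converted and read as luminescence.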
Pol kappa inh: qHTS for Inhibitors of Polymerase Kappa; hit rate 0.53% among 400,000; Potency, µM (highest dose often 107 µM), without a hit: at the top dose activity, negative = inhibition, actives largely listed as inhibitors; purified Pol kappa, fluorescent DNA synthesis assay, 10 min; AID 588579, 2011; also: potency is read from the fitted curve at half-maximal effect; % is scaled to controls: 0 for no effect and ±100 for the full control effect
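10 nM Pol kappa was preincubated with compounds for 15 min at room temperature. Reaction started with 50 nM (final) substrate. Fluorescence read kinetically at 0 and 10 min.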
Pol eta inh: qHTS for Inhibitors of Polymerase Eta; hit rate 1.2% among 390,000; recombinant Pol eta, fluorescent DNA replication assay; DNA polymerase eta (Homo sapiens), Q9Y253; AID 588591, 2011; Potency, µM (highest dose often 114 µM), for inactives: at the highest dose activity change, negative = inhibition, most hits filed as inhibitors; also: potency is read from the fitted curve at half-maximal effect; % is scaled to controls: 0 for no effect and ±100 for the full control effect
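Pol eta at 10 nM preincubated with compounds 15 min at room temperature; reaction started with fluorescent substrate (50 nM final) and read kinetically at 0 and 10 min.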
Pol beta inh: qHTS Assay for Inhibitors of DNA Polymerase Beta; Pol beta primer extension/strand displacement, fluorescence kinetic; Potency, µM (top dose mostly 114 µM), for the others: at the top dose activity change, negative = inhibition, hits mostly inhibitors; hit rate 1.3% among 340,000; also: potency is read from the fitted curve at half-maximal effect; % is scaled to controls: 0 for no effect and ±100 for the full control effect
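Homogeneous kinetic assay of primer extension and strand displacement by 10 nM Pol beta, preincubated 15 min at room temperature with compound before 50 nM substrate (final) was added. Read at 0 and 10 min; four-parameter Hill fit.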
ADP-Glo interf: qHTS for Inhibitors of PI5P4K: ADP-Glo counter assay. shares compounds with PI5P4K alpha inh. ADP-Glo detection counter-screen, luciferase luminescence, no enzyme. Potency, µM (series often up to 76.9 µM), for inactives: at the top dose activity change, negative = inhibition, hits mostly inhibitors. 1,100 tested, under 10 active
The depositor's hits bear a star; u = inconclusive; x = no result given; [ ] = remark or other dose. Unless noted, calls follow the shape of the dose curve; as a rule, active = well fitted curve in the direction sought with a large enough effect; inconclusive = small, poorly fitted or top-dose-only effect, or another doubt; inactive = no such curve, though single readings can be large; an effect the other way counts as inactive or inconclusive.

SMILES | POLI inh | FEN1 inh | PI5P4K alpha inh | Pol kappa inh | Pol eta inh | Pol beta inh | ADP-Glo interf
COc1cc(-c2cc(=O)c3c(C)cc(O)cc3o2)cc(OC)c1OC | 15% | -18% | -10 | -6% | u | x | x
COc1cccc(CNS(=O)(=O)c2ccccc2Br)c1OC | 8% | 4% | -60* | -5% | -19% | x | 1%
CCn1c(C(=O)OC)cc2c1ccn2-c1ccc(F)cc1 | u | -11% | -50* | -18% | -5% | -6% | -2%
CCOc1ccccc1-n1c(SCC(=O)Nc2ccccc2C(=O)O)nc2ccccc2c1=O | 9% | 0% | -58* | -9% | 3% | -7% | -6%
CC(C)C(=O)N1CCN(c2ccccc2NC(=O)c2ccco2)CC1 | u | u | -59* | u | -99% | 2% | 2%
O=C1COc2ccc(S(=O)(=O)NCCc3ccccc3)cc2N1 | u | -5% | -51* | -20% | -24% | 13% | 2%
N=c1oc2ccc3ccccc3c2cc1C(N)=S | 53% | -16% | -60* | u | -17% | -19% | -1%
O=C(CCC(=O)c1ccc(F)cc1)OCc1nnc(-c2ccc([N+](=O)[O-])cc2)o1 | 4% | 2% | -13 | -10% | -6% | x | x
CCOC(=O)c1ccccc1NC(=O)CSc1nc2[nH]ncc2c(=O)[nH]1 | 17% | -3% | -4 | -6% | -1% | x | x
CCN(CC)CCNc1ncnc2c1[nH]c1ccc(OC)cc12 | x | x | x | x | x | -12% | x
COc1ccc(N2CSC3=C(C#N)C(c4cccc(OC)c4OC)CC(=O)N3C2)cc1 (stereo unspecified) | 57% | -20% | -51* | -10% | 8% | 1% | -14%
O=S(=O)(NCCC1=CCCCC1)c1cccc(S(=O)(=O)N2CCOCC2)c1 | -11% | -3% | -63* | -18% | -10% | 2% | -2%
COC(=O)c1ccc(CCc2cc(O)ccc2O)cc1 | 16% | -1% | u | -5% | -5% | x | x
C#CC(C)(CC)NC(=O)c1cc2c(n(-c3ccc(Cl)cc3)c1=O)CC(C)(C)CC2=O (stereo unspecified) | 58% | -16% | x | -16% | -18% | 32% | x
Cc1ccc(-c2[nH]nc3c2C(c2cccnc2)C(C#N)=C(N)O3)cc1 (stereo unspecified) | 8% | -9% | x | -16% | -14% | 21% | x
CC(C)(C)n1ncc2c(=O)n(Cc3ccc(F)cc3Cl)cnc21 | 4% | 5% | x | 9% | x | x | x
COC(=O)C[C@H]1C[C@H]2c3cc(NS(=O)(=O)c4ccc(OC)cc4)ccc3O[C@H]2[C@H](CO)O1 | x | x | 1 | x | -6% | x | x
CCS(=O)(=O)Nc1ccc(-c2nc3cccnc3s2)cc1 | 20% | u | -59* | 1% | -10% | 3% | -9%
CC1=C(C(=O)Nc2ccc(CC(=O)NCc3ccccc3C)cc2)SCCO1 | 20% | 16% | 1 | -2% | -15% | 5% | x
CC(C)C(=O)N1CCN(c2ccccc2NC(=O)c2ccc(Br)o2)CC1 | 38% | -8% | -4 | -3% | -22% | x | x
Cc1cccc(N=c2oc3cc(O)ccc3cc2C(N)=O)c1 | -4% | -16% | -55* | -5% | -10% | 10% | 5%
Cc1ccc(NS(=O)(=O)c2ccc3c(c2)[C@H]2C=CC[C@H]2[C@@H](c2ccc(F)cc2)N3)cc1C | 14% | -4% | x | 6% | -14% | 4% | x
COc1ccccc1NC(=O)c1cc2ccc(O)cc2o/c1=N\O | -12% | -17% | -13 | -35% | u | -17% | x
CCOC(=O)[C@]12CCC=C1N(Cc1ccccc1)C(=O)[C@H](CC(=O)NCCC(C)C)C2 | x | x | 8 | x | x | x | x
Cc1ccc(N(CC(=O)N2CCN(c3cc(Cl)ccc3C)CC2)S(=O)(=O)c2c(C)noc2C)cc1 | 13% | 11% | x | -3% | u | -2% | x
SMILES | POLI inh | FEN1 inh | PI5P4K alpha inh | Pol kappa inh | Pol eta inh | Pol beta inh | ADP-Glo interf
O=S(=O)(Nc1ccc(-c2nc3cccnc3s2)cc1)c1ccc(Cl)s1 | 2% | 2% | -62* | -6% | u | -25% | -5%
COc1ccc(CC(=O)Nc2cc(S(=O)(=O)Nc3ccc(OC)cc3)ccc2OC)cc1 | -17% | -18% | 0 | -22% | -10% | x | x
Cc1cccc(Nc2nc(NCc3ccco3)c3ccccc3n2)c1 | -1% | u | x | -2% | -11% | 5% | 2%
COc1cc([N+](=O)[O-])ccc1NC(=S)Nc1cccc(C(=O)O)c1 | 21% | 3% | -12 | -23% | -10% | 0% | x
CC1=Nc2cc(C(=O)NC3CCCC3)ccc2Sc2ccc(Br)cc21 | 8% | -19% | x | -11% | -12% | 21% | x
CCOC(=O)c1ccc(NC(=O)CSCCC(=O)O)cc1 | -15% | -3% | -2 | 15% | -5% | -1% | x
CCCSc1nc(C)c2cc(C)cc(C)c2n1 | 9% | -1% | 12 | 0% | -2% | 8% | x
COc1ccc2cc(/C=N/NC(=O)CN(c3ccccc3C)S(=O)(=O)c3ccccc3)c(Cl)nc2c1 | 142% | -4% | 0 | -4% | -5% | -13% | x
COCCOC(=O)C1=C(C)NC(=O)NC1c1ccc(OC(=O)c2ccco2)c(OC)c1 (stereo unspecified) | 2% | 2% | 3 | -14% | 3% | 2% | x
COCCNC(=O)C1Cc2c(-c3ccc(NC(C)=O)cc3)ccnc2O1 (stereo unspecified) | x | x | -66* | x | x | x | 2%
COc1ccccc1NS(=O)(=O)c1ccc(C(=O)OCC(=O)NCc2ccco2)cc1 | u | -4% | -60* | -34% | u | 16µM* | -4%
COc1ccccc1N=c1oc2cc(O)ccc2cc1C(=O)NCC1CCCO1 (stereo unspecified) | -48% | 11% | x | -20% | -14% | 5% | x
NC(=O)C1CCN(c2cc(Cl)nc(N)n2)CC1 | u | 2% | -53* | 0% | -5% | -2% | 3%
Cc1cc(Nc2ccccc2C(=O)O)n2ncnc2n1 | x | x | x | x | 6% | x | 1%
COc1cc(CN2CC(=O)N(c3ccc(C)c(C)c3)C2=S)cc(OC)c1OC | 18% | -14% | 6 | -11% | -13% | 10% | x
